Consider 27 molecules from PubChem BioAssay (EPA / NIEHS).

The AC50 is the concentration at which the activity in the assay is half-maximal.

Several values for one entry are separate records, joined by “and”; a condition that tells them apart may be missing. Identical values can stand only once. Activity calls are given as the source filed them. The calls were made as follows: active = hit-call score of the fitted dose curve at least 0.9, where 1 is the maximum; inactive = score below 0.9.

Read-out in the test: Monocyte Chemoattractant Protein-1 (MCP1), CCL2 (gene 6347)
As to the kind of experiment: BSK_3C_MCP1: BioMAP Diversity Plus: 3C Assay for Monocyte Chemoattractant Protein-1 (MCP1) Biomarker Activity (AID 2283017). Particulars: primary human endothelial cells (HUVEC); actives raise or lower the signal. Here is the method: BSK_3C is a cell-based, multiplexed-readout assay that uses umbilical vein endothelium, a human vascular primary cell, with measurements taken at 24 hours after chemical dosing in a 96-well plate.BSK_3C_MCP1 is an assay component measured in the BSK_3C assay. It measures MCP-1 antibody related to regulation of gene expression using ELISA technology.Data from the assay component BSK_3C_MCP1 was analyzed into 1 assay endpoint. This assay endpoint, BSK_3C_MCP1, was analyzed with bidirectional fitting relative to DMSO as the negative control and baseline of activity. Using a type of binding reporter, gain or loss-of-signal activity can be used to understand changes in the signaling as they relate to the gene CCL2. Furthermore, this assay endpoint can be referred to as a primary readout, because this assay has produced multiple assay endpoints where this one serves a signaling function. To generalize the intended target to other relatable targets, this assay endpoint is annotated to the cytokine intended target family, where the subfamily is chemotactic factor.
The levels of cell surface (or secreted, indicated by the prefix "s") biomarker endpoints were measured by ELISA. Overt cytotoxicity to cells in confluent adherent cultures (all systems other than the BT system) was assessed by measuring total protein levels using sulforhodamine B (SRB) staining in parallel cultures at the time of biomarker measurements, indicated as SRB endpoints. For proliferation assays for adherent cell types, individual cell types are cultured at sub-confluence and relative cell numbers quantified by SRB staining at time points optimized for each system (48 h: 3C and CASM3C systems; 72 h: BT and HDF3CGF systems; 96 h: SAg system). SRB was performed by staining cells with 0.1% SRB after fixation with 10% TCA and reading wells at 560 nm.Viability and proliferation of PBMC (T cells) was quantified by Alamar Blue reduction for the SAg and BT systems. For PBMC viability (referred to as PBMC Cytotoxicity within the assay endpoint names), cells were plated (75,000/well in a 96-well plate) and then chemical samples added for 1 h before addition of activators, SEB and TSST-1 (20 ng/mL final concentration each). Cells were incubated for 90 h. Then, Alamar Blue (20 uL/well) (Invitrogen, Cat DAL1100) was added for 6 h, and the plates were read with a fluorescence microplate reader at 546/580 nm (excitation/emission). For PBMC proliferation, cells were plated and activated as above but incubated for only 16 h prior to addition of Alamar Blue. Plates were read after 6 h.
In the case of `Cc1c(C(N)=O)cc([N+](=O)[O-])cc1[N+](=O)[O-]`, the result was inactive.
The same measure, in the same setting: as for `CCCCCCC(O)CCCCCCCCCCC(=O)OC` (configuration not stated), the entry is “inactive”; as for `CC(C)C1OCCN1CCOC(=O)NCCCCCCNC(=O)OCCN1CCOC1C(C)C` (configuration not stated), “inactive”.
As to `Cc1cc(-n2nc3ccc(Cl)cc3n2)c(O)c(C(C)(C)C)c1`, the result was inactive.
Same read-out and setting: the entry for `CC[N+](CC)(CC(=O)Nc1c(C)cccc1C)Cc1ccccc1` is “inactive”; for `CC[N+](CC)(CC(=O)Nc1c(C)cccc1C)Cc1ccccc1` (tested in a mixture with another compound) it is “inactive”.
Turning to `CN(C)c1ccc(C(c2ccccc2)c2ccc(N(C)C)cc2)cc1`, the AC50 is 11.9 µM (active).
Turning to `CCCCCCCCCC/C=C/C1CC(=O)OC1=O` (configuration not stated), the outcome was inactive.
With `COc1cc(CNC(=O)CCCC/C=C/C(C)C)ccc1O`, the outcome was inactive.
Consider `CN(C)Cc1cc(C(C)(C)C)c(O)c(C(C)(C)C)c1`, for which the outcome was inactive.
In the case of `CC(C)CC(=O)CC(C)CC(C)C` (configuration not stated), the half-maximal activity concentration (AC50) is 31.2 µM (active).
`C1CN(CCOCCN2CCOCC2)CCO1`: the result was inactive.
On the same count and under the same terms, as for `COc1ccccc1Oc1c(NS(=O)(=O)c2ccc(C(C)(C)C)cc2)nc(-c2ncccn2)nc1OCCO`, the entry is “inactive”; as for `Oc1cccc2ccccc12`, “inactive”.
In the case of `OC(C(F)(F)F)(C(F)(F)F)C(O)(C(F)(F)F)C(F)(F)F`, the concentration at half-maximal activity (AC50) is 49.9 µM (active) and 50.5 µM (active).
As to `CCCCCCCCCCCCCCCCCC[N+](C)(C)C`, the AC50 is 1.68 µM (active).
For `Sc1nc2ccccc2s1`, the outcome was inactive.
With `O=[N+]([O-])c1cc(S(=O)(=O)Nc2ccccc2)ccc1Nc1ccccc1`, the half-maximal activity concentration (AC50) is 32.3 µM (active) and 30 µM (active).
In the case of `Cc1cccnc1`, the result was inactive.
Take `CN(C)CCC(c1ccc(Cl)cc1)c1ccccn1` (configuration not stated): the outcome was inactive.
On to `CCC(C)=NO`, for which the result was inactive.
`CCCCCCCCCCC1CO1` (configuration not stated): the concentration at half-maximal activity (AC50) is 31 µM (active).
Turning to `COc1ccc(C(=O)c2ccccc2O)c(O)c1`, the result was inactive.
As to `CCCCC(CC)COC(=O)C=Cc1ccc(OC)cc1` (configuration not stated), the AC50 was 33 µM (active).
Take `COC(=O)/C=C\C(=O)OC`: the outcome was inactive.
The same measure, in the same setting: as for `O=C(C(=O)c1ccccc1)c1ccccc1`, the entry is “inactive”; as for `CCC[Si](OC(C)=O)(OC(C)=O)OC(C)=O`, “inactive”.
